In PubChem BioAssay (Tox21) one finds Potency and outcome data, which are given here for 14 compounds.

Activity calls are given as the source filed them. Unless noted, the call rests on the fitted dose curve; in most records, active means well fitted curve in the direction sought with a large enough effect in the repeat runs; inconclusive means weak or mixed curves; inactive means no such curve, though single readings can be large; an effect the other way counts as inactive or inconclusive.

Experiment [1] is described as follows: qHTS assay for identifying genotoxic compounds that show differential cytotoxicity against isogenic chicken DT40 cell lines with known DNA damage response pathways - Rev3 mutant cell line (AID 743014). Further: potency means the concentration at half of the fitted maximal effect; nearly all actives have a fitted effect of over 55% in size. Particulars: chicken DT40 Rev3-/- viability, CellTiter-Glo, 40 h; series mostly up to 68.4 µM. (In general: In qHTS, concentration-response curves come from the screen itself.)

Experiment [2] in a line: qHTS assay for identifying genotoxic compounds that show differential cytotoxicity against isogenic chicken DT40 cell lines with known DNA damage response pathways - Rad54/Ku70 mutant cell line (AID 743015). Further: potency means the concentration at half of the fitted maximal effect; nearly all actives have a fitted effect of over 60% in size. The following applies: DT40 Rad54/Ku70 mutant viability, CellTiter-Glo, 40 h; series mostly up to 66.8 µM.
The nature of experiment [3]: qHTS assay to identify small molecule antagonists of the androgen receptor (AR) signaling pathway - cell viability counter screen (AID 743033; further: potency means the concentration at half of the fitted maximal effect; nearly all actives have a fitted effect of over 45% in size). Particulars: AR-bla HEK293 viability, CellTiter-Glo luminescence, 16 h; series mostly up to 58.5 µM.
The nature of experiment [4]: qHTS assay to identify small molecule antagonists of the thyroid receptor (TR) signaling pathway - cell viability counter screen (AID 743064). Further: nearly all actives have a fitted effect of over 50% in size. Further: potency means the concentration at half of the fitted maximal effect. The following applies: GH3.TRE-Luc viability, CellTiter-Fluor, 24 h; series mostly up to 70.3 µM. The method in brief: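 Plate GH3.TRE-Luc cells; incubate 4 h at 37 °C; add compound, then T3 to 1 nM final; incubate 23.5 h; add CellTiter-Fluor; incubate 30 min at 37 °C, 5% CO2; read fluorescence.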

Experiment [5] can be described thus: qHTS assay to identify small molecule antagonists of the thyroid receptor (TR) signaling pathway (AID 743065). Further: nearly all actives have a fitted effect of over 55% in size. Further: potency means the concentration at half of the fitted maximal effect. Particulars: GH3.TRE-Luc, T3-stimulated luciferase inhibition, 23.5 h; series mostly up to 70.3 µM. In outline: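 Antagonism measured as loss of luciferase signal in GH3 cells stably carrying a TRE-luciferase reporter, co-treated with compound and T3 (1 nM final) for 23.5 h at 37 C. Viability was read in the same well by CellTiter-Fluor.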

A short description of experiment [6]: qHTS assay to identify small molecule antagonists of the estrogen receptor alpha (ER-alpha) signaling pathway - cell viability counter screen (AID 743074; calls by dose curve;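 further: HEK293 cells carrying ER-alpha-UAS-bla reporter stimulated with 17beta-estradiol; nearly all actives have a fitted effect of over 45% in size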; further: potency means the concentration at half of the fitted maximal effect). The following applies: ERalpha-bla HEK293 viability, CellTiter-Glo luminescence, 18 h; series mostly up to 69.4 µM.
In experiment [7] the target is Estrogen receptor (Homo sapiens) (UniProt P03372). Kind of experiment: qHTS assay to identify small molecule agonists of the estrogen receptor alpha (ER-alpha) signaling pathway (AID 743075; calls by dose curve; further: potency means the concentration at half of the fitted maximal effect). Particulars: HEK293 ER-alpha-UAS-bla, beta-lactamase FRET ratio, 18 h; series mostly up to 70.1 µM.
Chain of Estrogen receptor (Homo sapiens) (P03372 whole entry, looked up): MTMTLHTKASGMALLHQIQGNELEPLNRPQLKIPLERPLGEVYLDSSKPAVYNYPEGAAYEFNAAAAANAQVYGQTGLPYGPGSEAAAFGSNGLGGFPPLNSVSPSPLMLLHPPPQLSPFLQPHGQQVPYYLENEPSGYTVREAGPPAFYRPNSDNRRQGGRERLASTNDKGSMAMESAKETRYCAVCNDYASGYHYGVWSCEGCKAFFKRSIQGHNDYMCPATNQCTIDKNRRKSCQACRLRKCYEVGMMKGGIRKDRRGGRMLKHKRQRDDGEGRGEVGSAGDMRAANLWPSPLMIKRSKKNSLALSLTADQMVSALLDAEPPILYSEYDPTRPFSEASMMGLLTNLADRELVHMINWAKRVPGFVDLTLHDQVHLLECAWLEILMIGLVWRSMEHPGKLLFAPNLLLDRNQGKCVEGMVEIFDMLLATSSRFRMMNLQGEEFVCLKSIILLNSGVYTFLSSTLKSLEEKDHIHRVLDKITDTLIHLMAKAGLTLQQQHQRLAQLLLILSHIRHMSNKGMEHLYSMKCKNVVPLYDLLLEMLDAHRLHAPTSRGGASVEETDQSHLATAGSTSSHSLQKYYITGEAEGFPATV
For experiment [8] the target is unchanged. Kind of experiment: qHTS assay to identify small molecule agonists of the estrogen receptor alpha (ER-alpha) signaling pathway using the BG1 cell line (AID 743079). Further: nearly all actives have a fitted effect of over 20% in size. Further: potency means the concentration at half of the fitted maximal effect. Particulars: BG1Luc4E2 cells, ERE-luciferase agonist, 22 h; activation: at 70.3 µM (top of the series).
Experiment [9] is described as follows: qHTS assay to identify small molecule antagonists of the estrogen receptor alpha (ER-alpha) signaling pathway using the BG1 cell line (AID 743080; calls by dose curve;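 further: BG1 cells stimulated with 17beta-estradiol alongside compound; nearly all actives have a fitted effect of over 25% in size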; further: potency means the concentration at half of the fitted maximal effect). The following applies: BG1Luc4E2 ERE-luciferase antagonist mode, luminescence; activity change, negative = inhibition: at 70.3 µM (top of the series). In outline: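 Luminescence from a 4×ERE-luciferase reporter in BG1-Luc-4E2 cells served as read-out. Cells, pre-cultured 5 days in stripped-serum phenol-red-free medium, were exposed to compound with 17beta-estradiol co-stimulation for 21.5 h at 37 C.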

Experiment [10] can be described thus: qHTS assay to identify small molecule antagonists of the estrogen receptor alpha (ER-alpha) signaling pathway using the BG1 cell line - cell viability counter screen (AID 743081).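 Further: compound given together with 17beta-estradiol as the ER stimulus; nearly all actives have a fitted effect of over 45% in size.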 Particulars: BG1Luc4E2 viability, CellTiter-Fluor, 22 h; series mostly up to 70.3 µM.
Another experiment addresses Aromatase (Homo sapiens) (UniProt P11511). The experiment is described as follows: qHTS assay to identify aromatase inhibitors (AID 743083). Further: nearly all actives have a fitted effect of over 55% in size. Further: potency means the concentration at half of the fitted maximal effect. The following applies: MCF-7 aro ERE, testosterone-driven ERE luciferase, 24 h; series mostly up to 70.3 µM.
Experiment [11] in a line: qHTS assay for identifying genotoxic compounds that show differential cytotoxicity against isogenic chicken DT40 cell lines with known DNA damage response pathways - wild type cell line (AID 743012). Further: potency means the concentration at half of the fitted maximal effect; nearly all actives have a fitted effect of over 60% in size. Particulars: DT40 wild type chicken cells viability, CellTiter-Glo, 40 h; series mostly up to 68.4 µM. In outline: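 Parental DNA repair-proficient DT40 cells, 300 per well, were pre-incubated ~0.5 h at 37 C/5% CO2, pin-dosed with compounds in DMSO, then incubated 40 h. Viability was read as CellTiter-Glo luminescence after 30 min at room temperature.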

Experiment [12] deals with thyroid hormone receptor (rat, GH3 cells). Kind of experiment: qHTS assay to identify small molecule agonists of the thyroid receptor (TR) signaling pathway (AID 743066; calls by dose curve). Particulars: GH3.TRE-Luc cells, TR agonist luciferase, 24 h; series mostly up to 83.9 µM.
A short description of experiment [13]: qHTS assay to identify small molecule antagonists of the androgen receptor (AR) signaling pathway using the MDA cell line - cell viability counter screen (AID 743041; further: nearly all actives have a fitted effect of over 45% in size; further: potency means the concentration at half of the fitted maximal effect). The following applies: MDA-kb2 viability, CellTiter-Fluor, 16 h, cells co-treated with R1881 androgen agonist; series mostly up to 70.3 µM. The method in brief:
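R1881-driven MDA-kb2 AR-luc cells, 3,000/well, were dosed with library compounds for 16 h; cell health came from CellTiter-Fluor fluorescence in the reporter wells.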

The target of experiment [14] is Androgen receptor (Homo sapiens) (UniProt P10275). The experiment is described as follows: qHTS assay to identify small molecule antagonists of the androgen receptor (AR) signaling pathway (AID 743035; active means well fitted inhibition curve with a large enough effect in the signal ratio in the repeat runs, not every such curve was filed as active; inconclusive means weak or mixed curves, or effect the other way; inactive means no such curve, though single readings can be large or run the other way; the % refers to the signal ratio). Particulars: HEK293 AR-UAS-bla, R1881-stimulated, beta-lactamase FRET, 16 h; series mostly up to 58.5 µM. The method in brief: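 HEK293 cells stably carrying a UAS-driven beta-lactamase reporter (AR-UAS-bla GripTite) were plated for 4 h at 37C, then given compound and the agonist R1881 and incubated 16 h. Reporter activity was read by LiveBLAzer B/G FRET fluorescence after 2 h at room temperature.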
Chain of Androgen receptor (Homo sapiens) (P10275 whole entry, looked up): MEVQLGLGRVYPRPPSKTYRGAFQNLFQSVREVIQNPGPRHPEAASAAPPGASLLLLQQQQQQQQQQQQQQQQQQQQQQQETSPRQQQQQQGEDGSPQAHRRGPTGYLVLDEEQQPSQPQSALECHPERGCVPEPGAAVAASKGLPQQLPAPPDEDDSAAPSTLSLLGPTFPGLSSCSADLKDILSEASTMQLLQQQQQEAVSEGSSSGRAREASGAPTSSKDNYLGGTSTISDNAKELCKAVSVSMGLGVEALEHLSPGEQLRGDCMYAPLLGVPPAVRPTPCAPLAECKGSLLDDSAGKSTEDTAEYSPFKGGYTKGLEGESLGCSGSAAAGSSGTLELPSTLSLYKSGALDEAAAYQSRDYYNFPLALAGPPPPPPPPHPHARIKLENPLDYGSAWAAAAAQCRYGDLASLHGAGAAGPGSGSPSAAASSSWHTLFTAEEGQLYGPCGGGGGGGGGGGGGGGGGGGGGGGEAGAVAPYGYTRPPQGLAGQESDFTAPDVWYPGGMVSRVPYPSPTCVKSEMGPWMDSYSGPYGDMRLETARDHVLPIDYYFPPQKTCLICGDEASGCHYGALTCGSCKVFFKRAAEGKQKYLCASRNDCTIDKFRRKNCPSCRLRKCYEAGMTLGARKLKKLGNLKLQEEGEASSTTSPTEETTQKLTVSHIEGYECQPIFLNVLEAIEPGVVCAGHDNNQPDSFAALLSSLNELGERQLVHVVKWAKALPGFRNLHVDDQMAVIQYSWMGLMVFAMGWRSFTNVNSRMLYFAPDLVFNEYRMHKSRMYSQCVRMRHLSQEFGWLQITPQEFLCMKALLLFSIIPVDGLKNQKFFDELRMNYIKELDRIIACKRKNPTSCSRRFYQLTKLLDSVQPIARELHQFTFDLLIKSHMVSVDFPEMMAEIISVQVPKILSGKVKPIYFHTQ

The target is the same in experiment [15]. The experiment is described as follows: qHTS assay to identify small molecule agonists of the androgen receptor (AR) signaling pathway (AID 743036; active means well fitted activation curve with a large enough effect in the signal ratio in the repeat runs, with a control signal flat, not every such curve was filed as active; inconclusive means weak or mixed curves, or effect the other way; inactive means no such curve, though single readings can be large or run the other way; the % refers to the signal ratio). Particulars: HEK293 AR-UAS-bla GripTite, beta-lactamase FRET ratio, 16 h; series mostly up to 62.4 µM. The method in brief:
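Reporter line: GeneBLAzer AR-UAS-bla-GripTite (HEK293). Steps: plate cells, 4 h rest, add compounds, 16 h at 37C, add LiveBLAzer B/G substrate, 2 h at RT, read fluorescence.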

Experiment [16] has the same target. The experiment is described as follows: qHTS assay to identify small molecule agonists of the androgen receptor (AR) signaling pathway using the MDA cell line (AID 743040; further: nearly all actives have a fitted effect of over 20% in size). The following applies: MDA-kb2 AR-luc cells, MMTV luciferase, 16 h; series mostly up to 70.3 µM. The method in brief: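 After a 5 h incubation at 37C and 0% CO2, MDA-kb2 reporter cells were dosed with compounds in DMSO and kept 16 h under the same conditions. Luciferase activity was then read as luminescence with ONE-Glo.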

The target is the same in experiment [17]. Kind of experiment: qHTS assay to identify small molecule antagonists of the androgen receptor (AR) signaling pathway using the MDA cell line (AID 743042; further: nearly all actives have a fitted effect of over 55% in size; further: potency means the concentration at half of the fitted maximal effect). The following applies: MDA-kb2 AR-luc, MMTV luciferase, R1881 antagonist, 16 h; series mostly up to 70.3 µM. In outline: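 Antagonist mode: compounds plus R1881 agonist added to MDA-kb2 AR-luc cells, incubated 16 h at 37C. Luciferase reporter luminescence quantified, with multiplexed CellTiter-Fluor readout for cell viability.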

Chain of Aromatase (Homo sapiens) (P11511 whole entry, looked up): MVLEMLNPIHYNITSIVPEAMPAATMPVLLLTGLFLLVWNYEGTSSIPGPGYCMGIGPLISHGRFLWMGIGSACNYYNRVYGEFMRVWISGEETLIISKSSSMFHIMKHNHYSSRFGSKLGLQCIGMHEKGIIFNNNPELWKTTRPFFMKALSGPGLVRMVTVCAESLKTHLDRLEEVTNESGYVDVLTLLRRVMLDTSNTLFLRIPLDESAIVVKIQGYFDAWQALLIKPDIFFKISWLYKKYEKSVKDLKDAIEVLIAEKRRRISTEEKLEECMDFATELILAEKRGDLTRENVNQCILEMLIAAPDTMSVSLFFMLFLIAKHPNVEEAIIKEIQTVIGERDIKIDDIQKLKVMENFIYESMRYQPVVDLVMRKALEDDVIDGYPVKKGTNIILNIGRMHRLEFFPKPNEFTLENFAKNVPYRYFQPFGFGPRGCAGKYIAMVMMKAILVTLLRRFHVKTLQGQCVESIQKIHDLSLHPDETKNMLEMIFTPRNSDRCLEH

Take `O[C@@H](c1cc(C(F)(F)F)nc2c(C(F)(F)F)cccc12)[C@H]1CCCCN1`: the Potency in experiment [1] is 4.73 µM (active); in experiment [2], 5.31 µM (active); in experiment [3] it was 23.9 µM (active); in [4], 5.96 µM (active); in experiment [5] it was 5.96 µM (active); in experiment [6], 23.9 µM (active). Also, the Potency is 26.8 µM [inconclusive] (active) in [7], 2.37 µM (active) in experiment [8] and 23.7 µM (active) with Aromatase (Homo sapiens). In addition, the Potency entry in [9] and in experiment [10] was “inactive” throughout.

Turning to `O=C1NC2CCCCN2C12CCN(CCCN1c3ccccc3CCc3ccc(Cl)cc31)CC2` (stereo not drawn), the Potency is 9.44 µM (active) in experiment [11]; 13.3 µM (active) in experiment [1]; 13.3 µM (active) in experiment [2]; 6.68 µM (active) in experiment [4]; 23.7 µM (active) with Aromatase (Homo sapiens). Moreover, the Potency result in [6] and in experiment [7] was “inactive” each time.

On to `C=CC(=O)OCCOCC(CC)(COCCOC(=O)C=C)COCCOC(=O)C=C`, for which the Potency in experiment [11] was 6.37 µM (active); in experiment [1], 4.51 µM (active); in experiment [2] it was 5.06 µM (active); in experiment [3] it was 22.8 µM (active); with Aromatase (Homo sapiens) it was 10.1 µM (active). The Potency entry in experiment [4], in experiment [5], in [12] and in experiment [6] was “inactive” in each case.

Turning to `CC1=C(/C=C/C(C)=C/C=C/C(C)=C\C=O)C(C)(C)CCC1`, the Potency in [1] is 14.5 µM (active); in experiment [2], 13 µM (active); in [3], 29.3 µM (active); in experiment [4], 25.8 µM (active); in experiment [5], 29 µM (active). In addition, the Potency entry in experiment [13] and in experiment [12] was “inactive” throughout.

On to `CN(C)CCCN1c2ccccc2Sc2ccc(C(F)(F)F)cc21`, for which the Potency was 7.5 µM (active) in [11]; 8.41 µM (active) in experiment [1]; 11.9 µM (active) in [2]; 9.44 µM (active) in experiment [4]; 10.6 µM (active) in experiment [5]. In addition, the Potency entry (in experiment [7]; in experiment [9]; in [10]; with Aromatase (Homo sapiens)) was “inactive” in each case.

Regarding `CC(O)C#CC(C)O` (stereo not drawn), the Potency in experiment [11] is 9.59 µM (active); in experiment [1], 7.62 µM (active); in experiment [2] it was 10.8 µM (active); in experiment [3], 48.5 µM (active); in experiment [5] it was 60.5 µM (active). In addition, the Potency entry in experiment [13], in experiment [12], in [6], in experiment [7], in [8] and in experiment [10] was “inactive” each time.

Consider `Cc1c(C(=O)O)cccc1[N+](=O)[O-]`, for which the Potency in experiment [11] was 62.1 µM (active). In addition, the Potency entry in experiment [14], in experiment [16], in experiment [13], in experiment [4], in [5] and in experiment [12] was “inactive” in each case. For the same compound, the Potency entry (in experiment [6]; in experiment [10]; with Aromatase (Homo sapiens)) was “inactive” in each case. Further, in [15], the result was inactive.

`c1cc(OCC2CO2)cc(OCC2CO2)c1` (stereo not drawn): the Potency in experiment [11] was 0.856 µM (active); in [1], 0.0763 µM (active); in experiment [2] it was 1.36 µM (active); in experiment [4], 19.2 µM (active); in experiment [5] it was 7.63 µM (active). Moreover, the Potency result in experiment [16], in experiment [12], in experiment [7] and in experiment [10] was “inactive” each time.

Take `C[n+]1c2cc(N)ccc2cc2ccc(N)cc21` (tested in a mixture with another compound): the Potency in [11] is 5.96 µM (active); in experiment [1] it was 1.68 µM (active); in experiment [2] it was 2.66 µM (active); in the experiment with Aromatase (Homo sapiens), 18.8 µM (active). Also, the Potency result in [16] and in experiment [6] was “inactive” each time.

`CCC(C)c1cc([N+](=O)[O-])cc([N+](=O)[O-])c1OC(=O)OC(C)C` (stereo not drawn): the Potency in experiment [11] was 30.6 µM (active); in [1], 48.6 µM (active); in experiment [2], 30.6 µM (active); in experiment [17], 27.3 µM (active); in experiment [4] it was 48.6 µM (active); in [5], 21.7 µM (active). Besides, the Potency in the experiment with Aromatase (Homo sapiens) was 61.1 µM (active). The Potency entry in experiment [16] and in [12] was “inactive” throughout.

`CN1CCN(C2Cc3ccccc3Sc3ccc(Cl)cc32)CC1` (stereo not drawn): the Potency in experiment [11] was 5.96 µM (active); in [1], 6.68 µM (active); in experiment [2] it was 9.44 µM (active); in [4], 9.44 µM (active); in [5], 9.44 µM (active). In addition, the outcome in [15] was inactive. Besides, the Potency entry in experiment [16], in [17], in experiment [7], in [8], in experiment [9] and in experiment [10] was “inactive” in each case.

On to `O=C(NO)c1ccccc1`, for which the Potency in experiment [1] is 44.9 µM (active); in [2] it was 50.4 µM (active); in experiment [4], 26 µM (active); in experiment [5], 41.2 µM (active). For the same compound, the Potency result (in [16]; in experiment [17]; in the experiment with Aromatase (Homo sapiens)) was “inactive” throughout.

As to `O=C(Nc1ccc(Cl)c(Cl)c1)c1cc(Cl)cc(Cl)c1O`, the Potency was 6.11 µM (active) in experiment [11]; 4.86 µM (active) in experiment [1]; 4.86 µM (active) in experiment [2]; 1.95 µM (active) in experiment [3]; 12.2 µM (active) in experiment [13]; 2.17 µM (active) in [5]. The Potency in experiment [6] is 2.45 µM (active); in experiment [7], 0.436 µM [inconclusive] (active); in experiment [9] it was 4.86 µM (active); with Aromatase (Homo sapiens) it was 6.11 µM (active). For the same compound, the Potency result in [12] and in [10] was “inactive” in each case.

For the compound `CC(C)(C)c1cc(/C=C2\SC(=N)NC2=O)cc(C(C)(C)C)c1O`, the Potency in [11] is 43.3 µM (active); in experiment [1] it was 61.1 µM (active); in experiment [2] it was 17.2 µM (active); in experiment [3], 49 µM (active); in experiment [4], 21.7 µM (active); in experiment [5] it was 13.7 µM (active). In experiment [6], the Potency was 54.9 µM (active). The Potency result in [10] was “inactive”.
